Screening results from PubChem BioAssay.
Beta apoptosis: blocks beta cell apoptosis | INS-1E cytokine-induced death, ATP luminescence, 48 h; percent of positive-control rescue, neutral wells zero | 300,000 compounds, 0.8% hits | AID 435005 | protection from apoptosis, % (concentration not given with the values);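 active means Every replicate reaches about 75%, or at least half do and their mean reaches it too, limit read from the data; inconclusive means At least half of replicates reach the limit but their mean does not; inactive means Under half of replicates reach the limit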;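 further: higher means more ATP so stronger rescue from cytokine killing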
CSC inhib: blocks cancer stem cells; cancer stem cell-like cells viability, luminescence; inhibition, % at 7.5 µM; 300,000 compounds, 1.1% hits; in the data active means inhibition above about 75%; inconclusive means no clear call, values can overlap the other calls; tested in HMLE shEcad cells
NR3A LBD binder: modulators (binders) of human NR3A ligand-binding domain. AID 1259313. 340,000 compounds, 2.5% hits. Tm shift relative to glycine control, % at 25 µM. NR3A LBD differential scanning fluorimetry, Tm shift; 0% = protein alone, 100% = glycine-bound protein;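 active means melting temperature shift of at least 10% of the positive control shift, at one fixed dose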
SKKanGAS inh: SKKanGAS growth inhibition; S. pyogenes SKKanGAS, kanamycin growth, BacTiter-Glo, 6 h; 300,000 compounds, 1.3% hits; inhibition, % at 7.5 µM;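 active means mean replicate score, as percent of positive control median, at least 50; inconclusive means mean below 50 but one replicate at or above 50; inactive means mean and every replicate below 50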;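 further: strain carries kanamycin resistance gene driven by streptokinase promoter and grows in 40 µg/ml kanamycin; loss of luminescence reflects streptokinase promoter inhibition or plain growth inhibition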
Mdm2 MdmX PPI: disrupts the human Mdm2-MdmX interaction | O15151+Q00987 | SaOS-2 split-luciferase Mdm2/MdmX complementation, luminescence | inhibition, % at 8 µM | 330,000 compounds, 3% hits | AID 485346;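 active means inhibition of at least 50% at 8 µM in the primary screen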
Target sequence (O15151 whole entry, looked up): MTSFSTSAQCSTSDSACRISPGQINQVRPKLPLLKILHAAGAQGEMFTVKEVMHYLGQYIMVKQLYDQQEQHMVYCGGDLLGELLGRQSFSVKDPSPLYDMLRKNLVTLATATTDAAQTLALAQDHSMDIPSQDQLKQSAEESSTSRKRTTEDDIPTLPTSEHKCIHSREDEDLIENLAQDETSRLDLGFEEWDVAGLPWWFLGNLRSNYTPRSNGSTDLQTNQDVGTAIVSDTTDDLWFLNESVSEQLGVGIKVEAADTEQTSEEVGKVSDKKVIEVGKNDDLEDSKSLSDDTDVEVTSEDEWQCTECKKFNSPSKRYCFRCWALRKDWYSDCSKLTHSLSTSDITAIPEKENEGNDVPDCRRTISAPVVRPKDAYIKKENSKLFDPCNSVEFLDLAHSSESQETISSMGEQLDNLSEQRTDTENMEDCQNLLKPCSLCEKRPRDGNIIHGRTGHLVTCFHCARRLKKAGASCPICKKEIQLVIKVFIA
Target sequence (Q00987 whole entry, looked up): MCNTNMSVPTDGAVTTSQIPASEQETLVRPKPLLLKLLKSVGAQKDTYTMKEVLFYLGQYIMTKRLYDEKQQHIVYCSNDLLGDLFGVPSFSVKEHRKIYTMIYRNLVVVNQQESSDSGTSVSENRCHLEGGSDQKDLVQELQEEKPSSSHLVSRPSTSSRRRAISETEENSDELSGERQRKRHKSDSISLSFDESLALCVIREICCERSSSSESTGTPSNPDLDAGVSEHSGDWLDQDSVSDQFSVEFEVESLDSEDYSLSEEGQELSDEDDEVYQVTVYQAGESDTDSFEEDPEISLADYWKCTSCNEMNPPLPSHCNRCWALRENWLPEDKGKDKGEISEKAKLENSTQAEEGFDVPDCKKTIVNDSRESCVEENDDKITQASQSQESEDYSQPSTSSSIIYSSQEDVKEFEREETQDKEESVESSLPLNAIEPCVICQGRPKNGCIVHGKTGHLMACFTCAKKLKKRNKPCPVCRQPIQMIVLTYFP
MPTP block: permeability transition pore inhibition; isolated mouse mitochondria, Ca2+ swelling absorbance, 30 min; inhibition, % at 10 µM; 360,000 compounds, 1.4% hits; AID 602449;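 active means inhibition of 50% or more, scaled per plate between neutral and stimulator controls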
Mdm2 MdmX conf: confirmation of human Mdm2/MdmX interaction inhibitors | shares compounds with Mdm2 MdmX PPI | Mdm2-MdmX binding, luminescent assay | inhibition, % at 8 µM | 10,000 compounds, 55% hits | AID 489028; in the data active means inhibition above about 40%
FLuc counter: inhibits full-length luciferase, flagging false Mdm2/MdmX hits | SaOS-2 full-length luciferase counterscreen, luminescence | AID 504607 | shares compounds with Mdm2 MdmX PPI | inhibition, % at 8 µM | 6,200 compounds, 77% hits;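 active means mean inhibition at 8 µM reaching about 37%, which flags the compound as non-specific, limit read from the data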;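 further: p53-null SaOS-2 cells with luciferase driven by a doxycycline-inducible promoter; compound on cells about two nights before reading with doxycycline added after day one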
Rh123 counter: membrane potential counter-screen of mitochondrial pore inhibitors. shares compounds with MPTP block. isolated mitochondria, Rhodamine 123 fluorescence. inhibition, % at 10 µM. 5,000 compounds, 78% hits; in the data active means inhibition above about 22%
MPTP abs DR: dose response confirmation of mitochondrial permeability transition pore inhibitors. shares compounds with MPTP block. 780 compounds, 58% hits. IC50, µM. isolated mitochondria swelling, absorbance; in the data active means IC50 below about 20 µM
MPTP counter DR: active in counter-screen for permeability transition pore inhibitors; isolated mitochondria counterscreen, fluorescence read-out; IC50, µM; shares compounds with MPTP block; 780 compounds, 49% hits; AID 651564; in the data active means IC50 below about 80 µM
A number is an active result; i = inactive; ? = inconclusive; nt = not tested or not shown. Rows were chosen to be rich in hits. Some 6.9% of all compounds tested hit in one or more screens of this group.

SMILES	Beta apoptosis	CSC inhib	NR3A LBD binder	SKKanGAS inh	Mdm2 MdmX PPI	MPTP block	Mdm2 MdmX conf	FLuc counter	Rh123 counter	others
CCOC(=O)c1cc([N+](=O)[O-])sc1NC(=O)c1ccc(S(=O)(=O)N2CC3(C)CC2CC(C)(C)C3)cc1 (centres undefined)	i	i	i	i	95	91	51	57	i	MPTP abs DR=2.4;MPTP counter DR=<2.5
COC(=O)c1cc(C(=O)OCC(=O)N(C)c2ccccc2)cc([N+](=O)[O-])c1	i	i	i	i	i	i	nt	nt	nt
OC(COc1ccc(CNCCc2ccc(C(F)(F)F)cc2)cc1)CN1CCCCC1 (centres undefined)	i	i	i	i	100	67	99	53	i
CCNC(=S)Nc1ccc2ncoc2c1	i	i	i	i	i	i	nt	nt	nt
N#Cc1c(NC(=O)CSc2nnc(-c3ccncc3)n2CC2CCCO2)sc2c1CCCC2 (centres undefined)	i	i	i	i	i	i	nt	nt	nt
CN1CCCC(CC2c3ccccc3Sc3ccccc32)C1 (centres undefined)	nt	i	i	nt	59	100	i	65	i	MPTP abs DR=9.4;MPTP counter DR=i
Cc1ccc(-c2cnc(C(O)c3ccc(Cl)cc3C)[nH]2)cc1 (centres undefined)	nt	nt	nt	nt	nt	i	nt	nt	nt
O=C(Nc1cccc(F)c1)/C(=C\c1ccco1)NC(=O)c1ccco1	i	i	i	i	i	i	nt	nt	nt
COc1ccc2c3c(cccc13)C(=O)N(O)C2=O	i	i	i	i	nt	i	nt	nt	nt
Cc1cccn2c(=O)c3cc(C(=O)NCCN4CCOCC4)c(=N)n(CCN4CCOCC4)c3nc12	i	nt	i	i	i	i	nt	nt	nt
CCC(=O)NCc1csc(-c2cccs2)n1	i	i	i	i	i	i	nt	nt	nt
COc1ccc(-c2cc(C3CCN(c4ccc(C(C)=O)cc4[N+](=O)[O-])CC3)[nH]n2)cc1	i	76	i	83	52	84	46	51	81
Cc1ccc(CNC(=O)CS(=O)(=O)Cc2nc(-c3ccc(C)cc3)oc2C)cc1	i	i	i	i	i	i	nt	nt	nt
COC(=O)C1=C(C)N(Cc2ccccc2)C(=NCc2cccc(Cl)c2)N[C@H]1c1cccc(F)c1	98	134	i	nt	100	86	60	i	i
CCCN(CC(=O)Nc1cc(Cl)cc(Cl)c1)CC(=O)Nc1ccc(F)c(F)c1F	i	nt	20	82	52	57	i	nt	59
S=C(NNc1ccnc2cc(Cl)ccc12)Nc1ccc(Cl)cc1Cl	i	i	15	71	92	101	i	49	73
CCOC(=O)c1sc(NC(=O)Nc2cccc(Cl)c2)cc1C	101	i	24	95	78	79	71	i	49
OCCN1CCN(CC(O)COc2ccc(C34CC5CC(CC(C5)C3)C4)cc2)CC1 (centres undefined)	i	112	i	i	95	91	73	i	i	MPTP abs DR=4.1;MPTP counter DR=55
N#Cc1ccc(/C=C\c2nccc3c2[nH]c2ccccc23)cc1	i	i	12	i	51	92	i	nt	67
Cc1ccc(Nc2nc3nonc3[nH]c2=O)cc1Cl	i	i	i	106	76	92	80	72	99
COc1ccc(NC(=O)n2ncc3cc(Cl)ccc32)cc1OC	i	i	i	i	i	i	nt	nt	nt
Fc1ccc(Nc2nc(NCc3ccco3)c3ccccc3n2)cc1	i	86	10	i	77	86	i	nt	82
Cc1ccc(OCC(=O)Nc2ccc3c(c2)OCO3)cc1C	i	i	i	i	i	i	nt	nt	nt
Clc1ccc(Nc2ncnc3ccc(Br)cc23)cc1	i	?	i	i	77	87	61	37	87
COC(=O)[C@@]12CCCCN1[C@H](c1ccc(-c3ccc(F)cc3)c(OC)c1)[C@@H]1C(=O)N(C)C(=O)[C@@H]12	i	i	i	nt	i	i	nt	nt	nt
SMILES	Beta apoptosis	CSC inhib	NR3A LBD binder	SKKanGAS inh	Mdm2 MdmX PPI	MPTP block	Mdm2 MdmX conf	FLuc counter	Rh123 counter	others
CCN(c1cccc(C)c1)S(=O)(=O)c1c(C)[nH]c(C)c1C(=O)N1CCCCC1	nt	i	i	i	i	i	nt	nt	nt
C/C(=N\NC(=O)c1cc2ccccc2cc1O)c1cc2ccccc2o1	i	93	i	78	54	98	i	58	57
Fc1ccc2[nH]c3c(N4CCc5ccccc5C4)ncnc3c2c1	127	?	23	i	57	89	i	nt	83
Clc1cccc(Nc2ncnc3ccc(Br)cc23)c1	i	i	i	i	74	91	43	i	74
CCCCN1C(=O)NC(NC(=O)c2ccco2)(C(F)(F)F)C1=O (centres undefined)	i	i	i	i	i	i	nt	nt	nt
COc1ccc(CCC(=O)Nc2ccc(-c3noc(-c4ccc(OC)c(OC)c4)n3)cc2)cc1	nt	i	i	i	i	i	nt	nt	nt
O=C(NCCN1CCOCC1)c1cc2cc([N+](=O)[O-])ccc2s1	i	i	i	i	i	i	nt	nt	nt
COc1ccc(NC(=O)c2ccco2)cn1	i	nt	i	i	i	i	nt	nt	nt
CCCNC(=S)N(Cc1ccccc1)Cc1nc2ccccc2c(=O)[nH]1	i	i	i	i	i	i	nt	nt	nt
COC(=O)c1cn[nH]c1NC(=S)Nc1ccccc1C	nt	nt	i	i	i	i	nt	nt	nt
CCn1cc(C(=O)NCCc2ccccc2)c(=O)c2cc(S(=O)(=O)N3CCCC3)ccc21	i	nt	i	i	i	i	nt	nt	nt
CN(C(=O)c1cccc(NC(=O)c2cccs2)c1)c1ccccc1	i	i	i	i	i	i	nt	nt	nt
CCN(CC)CCCNc1ccc(-c2nnc(-c3ccc(OCC(C)C)cc3)o2)cn1	i	103	i	i	100	91	88	i	i
O=C(Nc1ccc2ccccc2c1)C(c1ccccc1)C1CCCC1 (centres undefined)	i	i	i	i	57	79	59	78	62
COC(=O)c1ccc(NC(=O)CSc2nnc(-c3cccnc3)o2)cc1	i	i	i	i	i	i	nt	nt	nt
Cc1ccc(-n2cc(CNCCCn3ccnc3C)c(-c3ccc(F)cc3)n2)cc1	i	i	i	i	73	60	i	nt	i
CC(C)(C)OC(=O)NCCCCCc1cn([C@@H](CO)C(=O)NCCCCCCCCCCC(=O)N2CCN(C(=O)OC(C)(C)C)CC2)nn1	109	i	i	nt	62	99	i	nt	109
CCC(C(=O)N/N=C(\C)c1cccnc1)c1ccccc1 (centres undefined)	i	i	i	i	i	i	nt	nt	nt
Cc1cc(Nc2cccc([N+](=O)[O-])c2)n2c(nc3ccccc32)c1C#N	108	83	i	i	98	67	91	i	93
O=C(Nc1ccccc1NC(=O)c1c(F)c(F)c(F)c(F)c1F)c1c(F)c(F)c(F)c(F)c1F	i	i	i	i	54	93	i	41	95
